# Assay results taken from PubChem BioAssay (Tox21).
# Inconclusive results are not listed. Where a call stands in place of a potency, no number is given. Active and inactive are the calls of the source. Unless noted, calls follow the shape of the dose curve; as a rule, active = well fitted curve in the direction sought with a large enough effect in the repeat runs; inconclusive = weak or mixed curves; inactive = no such curve, though single readings can be large; an effect the other way counts as inactive or inconclusive.
# Legend:
# [1] = target: Estrogen receptor beta (Homo sapiens) (UniProt Q92731); experiment: qHTS assay to identify small molecule agonists of the estrogen receptor beta (ER-beta) signaling pathway (AID 1259377; active = well fitted activation curve with a large enough effect in the signal ratio in the repeat runs, not every such curve was filed as active; the % refers to the signal ratio)
# Chain of Estrogen receptor beta (Homo sapiens) (Q92731 whole entry, looked up): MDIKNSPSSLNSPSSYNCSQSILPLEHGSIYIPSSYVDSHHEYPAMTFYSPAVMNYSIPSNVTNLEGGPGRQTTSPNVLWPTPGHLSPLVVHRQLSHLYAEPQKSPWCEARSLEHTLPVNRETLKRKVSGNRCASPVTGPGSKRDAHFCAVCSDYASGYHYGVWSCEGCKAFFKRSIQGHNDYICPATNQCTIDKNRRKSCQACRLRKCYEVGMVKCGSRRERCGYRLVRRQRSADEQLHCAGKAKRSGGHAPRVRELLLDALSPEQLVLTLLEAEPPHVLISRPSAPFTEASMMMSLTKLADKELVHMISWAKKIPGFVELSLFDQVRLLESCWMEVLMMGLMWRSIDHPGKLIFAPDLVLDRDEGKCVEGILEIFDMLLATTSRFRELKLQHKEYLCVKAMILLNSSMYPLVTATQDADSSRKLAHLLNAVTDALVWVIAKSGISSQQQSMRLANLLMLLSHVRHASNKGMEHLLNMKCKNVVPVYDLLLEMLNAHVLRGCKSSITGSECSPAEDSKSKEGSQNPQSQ
# How it was run: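 Screening used GripTite ER-beta-UAS-bla cells held in 2% charcoal-stripped FBS medium. After overnight (16 hr) compound incubation at 37C, beta-lactamase activity was detected with a FRET substrate by fluorescence.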
# [2] = target: Androgen receptor (Homo sapiens) (UniProt P10275); experiment: qHTS assay to identify small molecule agonists of the androgen receptor (AR) signaling pathway in the presence of an antagonist (AID 1259381; calls by dose curve; also: nearly all actives have a fitted effect of over 15% in size; also: potency is read from the fitted curve at half-maximal effect)
# Chain of Androgen receptor (Homo sapiens) (P10275 whole entry, looked up): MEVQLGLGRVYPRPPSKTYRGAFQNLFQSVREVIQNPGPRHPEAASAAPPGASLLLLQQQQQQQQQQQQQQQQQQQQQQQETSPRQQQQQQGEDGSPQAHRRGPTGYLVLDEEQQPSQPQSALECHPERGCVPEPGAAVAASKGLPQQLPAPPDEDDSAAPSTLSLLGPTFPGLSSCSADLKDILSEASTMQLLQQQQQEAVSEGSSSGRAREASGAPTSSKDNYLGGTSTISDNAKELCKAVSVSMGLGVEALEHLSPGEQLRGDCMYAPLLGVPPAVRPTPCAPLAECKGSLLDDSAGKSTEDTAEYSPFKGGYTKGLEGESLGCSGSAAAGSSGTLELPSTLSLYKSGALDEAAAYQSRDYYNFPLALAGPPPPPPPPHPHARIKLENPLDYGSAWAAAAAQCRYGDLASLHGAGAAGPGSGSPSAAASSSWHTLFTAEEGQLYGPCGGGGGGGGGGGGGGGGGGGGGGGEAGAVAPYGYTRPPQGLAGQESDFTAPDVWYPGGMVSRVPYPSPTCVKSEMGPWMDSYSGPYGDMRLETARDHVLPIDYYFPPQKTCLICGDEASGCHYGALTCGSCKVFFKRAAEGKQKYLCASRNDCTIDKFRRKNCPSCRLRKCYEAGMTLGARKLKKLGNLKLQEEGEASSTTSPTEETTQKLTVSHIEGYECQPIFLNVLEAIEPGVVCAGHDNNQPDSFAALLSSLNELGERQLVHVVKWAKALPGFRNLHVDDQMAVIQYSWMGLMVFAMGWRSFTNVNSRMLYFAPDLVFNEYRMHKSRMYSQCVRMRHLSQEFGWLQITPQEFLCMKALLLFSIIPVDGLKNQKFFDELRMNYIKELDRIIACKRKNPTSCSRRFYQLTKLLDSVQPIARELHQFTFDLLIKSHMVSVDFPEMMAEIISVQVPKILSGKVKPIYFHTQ
# How it was run: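 Luminescent ONE-Glo read, 30min at room temperature, follows 16hr compound exposure (15 concentrations) of MDA-kb2 cells at 37C, 0% CO2, with nilutamide added at 3.0uM final.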
# [3] = qHTS assay to identify small molecule antagonists of the estrogen receptor beta (ER-beta) signaling pathway - cell viability counter screen (AID 1259382); also: series mostly up to about 92 µM; nearly all actives have a fitted effect of over 55% in size
# How it was run: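 Readout: luminescence, CellTiter-Glo, same wells as bla assay. System: ER-beta-UAS-bla GripTite HEK293T, 2% charcoal-stripped FBS. Exposure: compounds plus 1nM 17-beta-estradiol, 16 hr, 37C.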
# [4] = target: Estrogen receptor (Homo sapiens) (UniProt P03372); experiment: qHTS assay to identify small molecule agonists of the estrogen receptor alpha (ER-alpha) signaling pathway in the presence of an antagonist (AID 1259383; calls by dose curve; also: top concentration of the series differs between compounds; nearly all actives have a fitted effect of over 15% in size)
# Chain of Estrogen receptor (Homo sapiens) (P03372 whole entry, looked up): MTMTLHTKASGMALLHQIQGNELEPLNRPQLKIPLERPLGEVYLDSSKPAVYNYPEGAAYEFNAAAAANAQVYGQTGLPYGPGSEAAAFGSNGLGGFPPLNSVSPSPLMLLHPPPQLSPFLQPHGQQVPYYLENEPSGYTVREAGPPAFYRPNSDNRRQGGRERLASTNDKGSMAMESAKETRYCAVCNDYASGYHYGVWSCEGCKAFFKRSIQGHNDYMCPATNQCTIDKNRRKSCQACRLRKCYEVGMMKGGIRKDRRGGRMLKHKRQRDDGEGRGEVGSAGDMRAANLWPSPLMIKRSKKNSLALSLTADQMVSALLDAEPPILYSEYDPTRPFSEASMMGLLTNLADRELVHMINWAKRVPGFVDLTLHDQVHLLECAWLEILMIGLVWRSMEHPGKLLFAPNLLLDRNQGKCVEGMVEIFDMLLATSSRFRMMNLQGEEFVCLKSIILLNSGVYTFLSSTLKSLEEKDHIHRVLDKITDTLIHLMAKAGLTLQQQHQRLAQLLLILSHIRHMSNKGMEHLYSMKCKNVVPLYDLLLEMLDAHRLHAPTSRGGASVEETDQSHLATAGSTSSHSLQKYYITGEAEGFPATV
# How it was run: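 Quantitative HTS confirmation: compounds titrated at 15 concentrations onto estrogen-deprived VM7Luc4E2 cells carrying a four-ERE luciferase construct, with ICI-182,780 present at 10.0nM final. Signal is luminescence after 22hr exposure.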
# [5] = qHTS assay to identify small molecule agonists or antagonists of the thyroid stimulating hormone receptor (TSHR) signaling pathway - wild type cell line counter screen (AID 1259384; calls by dose curve)
# How it was run: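 Wild-type Hek293 cells, 800/well, 18 h at 37C, then compound with Ro20-1724 for 30 min RT. cAMP by HTRF (cAMP-d2/anti-cAMP cryptate), 1 h RT, fluorescence read. 15 concentrations, triplicates.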
# [6] = qHTS assay to identify small molecule agonists of the estrogen receptor alpha (ER-alpha) signaling pathway in the presence of an antagonist - cell viability counter screen (AID 1259386);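 also: cells exposed to compounds for 22 h at 37 °C before the viability read; nearly all actives have a fitted effect of over 30% in size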; also: potency is read from the fitted curve at half-maximal effect
# How it was run: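 The test measures whether compounds kill ER-alpha reporter cells (VM7Luc4E2) under antagonist co-treatment (ICI-182,780, 10.0nM). Fluorescence from CellTiter-Fluor is read after a 22hr exposure.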
# [7] = target: Progesterone receptor (Homo sapiens) (UniProt P06401); experiment: qHTS assay to identify small molecule agonists of the progesterone receptor (PR) signaling pathway (AID 1346784; calls by dose curve; also: nearly all actives have a fitted effect of over 30% in size)
# Chain of Progesterone receptor (Homo sapiens) (P06401 whole entry, looked up): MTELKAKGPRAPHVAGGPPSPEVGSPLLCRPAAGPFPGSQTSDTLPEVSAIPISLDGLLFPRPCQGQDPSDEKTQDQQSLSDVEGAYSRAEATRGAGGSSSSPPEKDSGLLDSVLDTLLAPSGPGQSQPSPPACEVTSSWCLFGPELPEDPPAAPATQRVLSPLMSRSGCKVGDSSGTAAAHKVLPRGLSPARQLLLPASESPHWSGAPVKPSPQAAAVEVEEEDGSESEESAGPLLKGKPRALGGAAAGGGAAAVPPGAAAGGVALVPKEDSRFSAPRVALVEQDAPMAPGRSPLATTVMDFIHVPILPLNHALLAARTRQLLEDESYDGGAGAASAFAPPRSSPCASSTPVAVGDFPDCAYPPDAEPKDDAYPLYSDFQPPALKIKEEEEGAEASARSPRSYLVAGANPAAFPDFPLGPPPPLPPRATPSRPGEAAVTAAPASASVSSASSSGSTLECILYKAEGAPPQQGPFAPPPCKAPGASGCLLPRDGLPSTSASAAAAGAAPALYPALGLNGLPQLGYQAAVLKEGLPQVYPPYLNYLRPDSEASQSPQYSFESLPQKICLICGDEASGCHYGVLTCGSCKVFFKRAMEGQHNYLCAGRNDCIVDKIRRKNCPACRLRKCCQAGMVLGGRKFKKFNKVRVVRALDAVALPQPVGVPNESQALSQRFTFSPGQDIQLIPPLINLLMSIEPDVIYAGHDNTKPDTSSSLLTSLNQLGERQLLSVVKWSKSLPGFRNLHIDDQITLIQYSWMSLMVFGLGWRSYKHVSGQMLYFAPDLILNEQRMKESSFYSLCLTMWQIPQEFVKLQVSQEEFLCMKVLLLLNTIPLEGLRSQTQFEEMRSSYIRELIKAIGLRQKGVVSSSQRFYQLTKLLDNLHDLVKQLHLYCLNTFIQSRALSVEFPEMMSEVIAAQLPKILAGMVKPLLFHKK
# How it was run: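 Seed PR-UAS-bla HEK 293T cells (2% charcoal-stripped FBS), incubate 6 hr at 37C; add compounds in DMSO, 16 hr at 37C; add LiveBLAzer B/G substrate, 2 hr RT; read fluorescence intensity.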
# [8] = target: Progesterone receptor (Homo sapiens) (UniProt P06401); experiment: qHTS assay to identify small molecule antagonists of the progesterone receptor (PR) signaling pathway (AID 1346795; active = well fitted inhibition curve with a large enough effect in the signal ratio in the repeat runs, not every such curve was filed as active; the % refers to the signal ratio; also: potency is read from the fitted curve at half-maximal effect)
# How it was run: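 Screening used a GripTite HEK293T line with PR-responsive UAS-beta-lactamase. Cells were challenged with compound in the presence of 1 nM R5020 final for 16 hr at 37C; B/G FRET substrate, 2 hr room temperature, fluorescence.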
# [9] = qHTS assay to identify small molecule antagonists of the progesterone receptor (PR) signaling pathway - cell viability counter screen (AID 1346798); also: series mostly up to about 92 µM; nearly all actives have a fitted effect of over 50% in size
# How it was run: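 Measures cytotoxicity in parallel with the PR antagonist reporter read: HEK293T PR-UAS-bla cells get compound and R5020 for 16 hr, and remaining viable cells are quantified by CellTiter-Glo luminescence.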
# [10] = qHTS assay to identify small molecule agonists of the progesterone receptor (PR) signaling pathway - cell viability counter screen (AID 1346799; calls by dose curve; also: nearly all actives have a fitted effect of over 45% in size; also: potency is read from the fitted curve at half-maximal effect)
# How it was run: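 Using the same plates as the PR reporter screen, HEK293T PR-UAS-bla cells received compounds for 16 hr at 37C and were then lysed with CellTiter-Glo; luminescence was read 30 min later at room temperature.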
# [11] = qHTS assay to identify small molecule antagonists of the TGF-beta/Smad signaling pathway - cell viability counter screen (AID 1346824); also: nearly all actives have a fitted effect of over 50% in size
# How it was run: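 SBE-bla HEK 293T cells, incubated overnight, then compound plus 0.25 ng/mL TGF-beta1 (stock added) for 5 hr at 37 C. Viability was read in the same wells by CellTiter-Glo luminescence after 30 min at room temperature.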
# [12] = qHTS assay to identify small molecule agonists of the TGF-beta/Smad signaling pathway - cell viability counter screen (AID 1346829); also: top concentration of the series differs between compounds; nearly all actives have a fitted effect of over 45% in size
# How it was run: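 In parallel with the Smad reporter read, viability of HEK 293T cells stably carrying SBE-bla is quantified by ATP luminescence following 5 hr compound treatment.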
# [13] = qHTS assay to identify small molecule agonists of the TGF-beta/Smad signaling pathway (AID 1346859; active = well fitted activation curve with a large enough effect in the signal ratio in the repeat runs, not every such curve was filed as active; the % refers to the signal ratio; also: series mostly up to about 77 µM)
# How it was run: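 Beta-lactamase reporter activity downstream of Smad binding elements was measured in stably transfected HEK 293T cells; compounds were incubated for 5 hr, substrate for 2 hr at room temperature.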
# [14] = target: Thyrotropin-releasing hormone receptor (Homo sapiens) (UniProt P34981); experiment: qHTS assay to identify small molecule agonists of the thyrotropin-releasing hormone receptor (TRHR) signaling pathway (AID 1346891; calls by dose curve;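 also: HEK293 cells expressing TRHR with calcium dye readout; series mostly up to about 58 µM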)
# Chain of Thyrotropin-releasing hormone receptor (Homo sapiens) (P34981 whole entry, looked up): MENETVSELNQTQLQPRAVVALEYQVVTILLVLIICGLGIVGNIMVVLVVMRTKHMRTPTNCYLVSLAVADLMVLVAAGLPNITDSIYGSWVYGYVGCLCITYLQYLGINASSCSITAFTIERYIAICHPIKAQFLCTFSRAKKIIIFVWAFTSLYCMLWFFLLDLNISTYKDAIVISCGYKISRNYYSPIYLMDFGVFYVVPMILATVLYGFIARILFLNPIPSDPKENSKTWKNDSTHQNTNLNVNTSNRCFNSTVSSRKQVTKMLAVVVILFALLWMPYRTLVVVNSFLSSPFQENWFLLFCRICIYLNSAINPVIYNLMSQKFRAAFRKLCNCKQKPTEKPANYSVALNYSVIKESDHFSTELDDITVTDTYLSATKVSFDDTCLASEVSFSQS
# How it was run: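 Overnight-plated (18 h, 37 °C, 5% CO2) TRHR-Hek293 cells; 2 h calcium dye at 37 °C; compound in DMSO; 3-min kinetic fluorescence read.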
# [15] = qHTS assay to identify small molecule agonists of the androgen receptor (AR) signaling pathway in the presence of an antagonist - cell viability counter screen (AID 1259379); also: nearly all actives have a fitted effect of over 25% in size; also: potency is read from the fitted curve at half-maximal effect
# How it was run: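 MDA-kb2 viability measured by CellTiter-Fluor fluorescence in the same wells as the luciferase signal; nilutamide 3.0uM final; 15-point compound titration; 16 hr at 37C.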
# [16] = qHTS assay to identify small molecule agonists of the estrogen receptor beta (ER-beta) signaling pathway - cell viability counter screen (AID 1259380); also: nearly all actives have a fitted effect of over 30% in size; also: potency is read from the fitted curve at half-maximal effect
# How it was run: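 Measured: luminescence from CellTiter-Glo after 30 min at room temperature, added to wells already read for the LiveBLAzer FRET reporter (2 hr substrate); ER-beta-UAS-bla HEK293T cells had 16 hr compound treatment at 37C, 5% CO2.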
# [17] = target: Estrogen receptor beta (Homo sapiens) (UniProt Q92731); experiment: qHTS assay to identify small molecule antagonists of the estrogen receptor beta (ER-beta) signaling pathway (AID 1259378; active = well fitted inhibition curve with a large enough effect in the signal ratio in the repeat runs, not every such curve was filed as active; the % refers to the signal ratio; also: potency is read from the fitted curve at half-maximal effect)
# How it was run: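 ER-beta-UAS-bla HEK293T cells in 2% charcoal-stripped FBS medium treated with compound plus 1nM final 17-beta-estradiol for 16 hr at 37C. Beta-lactamase reporter read by FRET substrate fluorescence after 2 hours at room temperature.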
# [18] = target: Thyrotropin receptor (Homo sapiens) (UniProt P16473); experiment: qHTS assay to identify small molecule antagonists of the thyroid stimulating hormone receptor (TSHR) signaling pathway (AID 1259385; calls by dose curve; also: nearly all actives have a fitted effect of over 20% in size)
# Chain of Thyrotropin receptor (Homo sapiens) (P16473 whole entry, looked up): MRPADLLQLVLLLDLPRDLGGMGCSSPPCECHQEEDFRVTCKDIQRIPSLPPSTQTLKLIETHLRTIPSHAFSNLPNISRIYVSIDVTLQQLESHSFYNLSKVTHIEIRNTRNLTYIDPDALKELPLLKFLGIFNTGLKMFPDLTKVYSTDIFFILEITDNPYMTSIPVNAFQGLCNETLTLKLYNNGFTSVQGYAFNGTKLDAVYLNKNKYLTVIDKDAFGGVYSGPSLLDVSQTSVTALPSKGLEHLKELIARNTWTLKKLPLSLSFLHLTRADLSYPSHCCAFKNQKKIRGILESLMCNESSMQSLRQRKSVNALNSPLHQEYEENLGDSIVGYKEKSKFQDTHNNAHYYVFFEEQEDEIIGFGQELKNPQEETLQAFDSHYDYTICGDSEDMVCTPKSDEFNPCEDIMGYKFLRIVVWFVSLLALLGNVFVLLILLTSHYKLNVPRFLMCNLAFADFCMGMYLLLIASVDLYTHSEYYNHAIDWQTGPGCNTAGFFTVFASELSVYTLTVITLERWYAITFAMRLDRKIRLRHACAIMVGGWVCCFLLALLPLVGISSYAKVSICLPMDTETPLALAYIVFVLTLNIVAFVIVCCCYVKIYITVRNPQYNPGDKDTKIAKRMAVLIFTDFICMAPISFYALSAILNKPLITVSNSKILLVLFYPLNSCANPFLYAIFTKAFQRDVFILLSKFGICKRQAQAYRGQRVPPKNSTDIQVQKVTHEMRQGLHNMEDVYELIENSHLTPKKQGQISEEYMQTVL
# How it was run: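 TSHR-HEK293 cells (800/well) plated 18 h, then compounds with Ro20-1724 and TSH at 1.5 ng/mL final, 30 min at room temperature. cAMP quantified by HTRF (cAMP-d2/anti-cAMP-cryptate, 1 h); 15 concentrations in triplicate.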
# [19] = target: Thyrotropin-releasing hormone receptor (Homo sapiens) (UniProt P34981); experiment: qHTS assay to identify small molecule antagonists of the thyrotropin-releasing hormone receptor (TRHR) signaling pathway (AID 1346877; active = well fitted inhibition curve with a large enough effect in the repeat runs, not every such curve was filed as active; also: series mostly up to about 51 µM)
# How it was run: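 Overnight-plated (18 h, 37 °C) HEK293 cells expressing TRHR were dye-loaded 2 h, treated with compound, then stimulated with TRH at 1 nM final. Fluorescence intensity was captured every second for 3 min.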
Compound,Potency [1],Potency [2],Potency [3],Potency [4],outcome [5],Potency [6],Potency [7],Potency [8],Potency [9],Potency [10],Potency [11],Potency [12],outcome [13],Potency [14],Potency [15],Potency [16],Potency [17],Potency [18],Potency [19]
CS/C(C)=N/OC(=O)N(C)SN(C)C(=O)O/N=C(\C)SC,inactive,inactive,inactive,inactive,inactive,inactive,inactive,inactive,inactive,inactive,inactive,inactive,inactive,inactive,,,,,
CCCN(CCC)c1c([N+](=O)[O-])cc(S(C)(=O)=O)cc1[N+](=O)[O-],inactive,,,inactive,,inactive,inactive,,inactive,inactive,inactive,inactive,inactive,,inactive,inactive,,,
NCCCNCCCN,inactive,inactive,,,inactive,inactive,inactive,inactive,inactive,inactive,inactive,inactive,inactive,inactive,inactive,,inactive,inactive,
CC(C)N(C(=O)COc1nnc(C(F)(F)F)s1)c1ccc(F)cc1,inactive,,inactive,inactive,inactive,inactive,inactive,,inactive,,inactive,inactive,inactive,,inactive,,,inactive,
CC1CC(CC2CCC(N)C(C)C2)CCC1N (configuration not stated),,inactive,,inactive,inactive,,inactive,inactive,,,inactive,inactive,inactive,inactive,27.8 µM (active),,,inactive,inactive
COc1ccc(-c2ccccc2)cc1NNC(=O)OC(C)C,inactive,inactive,,inactive,,,,,,,inactive,inactive,inactive,inactive,,35.8 µM (active),63.7 µM (active),,inactive
NC(=O)C(Cl)(Cl)Cl,,,inactive,inactive,inactive,inactive,inactive,inactive,inactive,inactive,inactive,inactive,inactive,inactive,inactive,inactive,inactive,inactive,inactive
OCCCBr,,,inactive,inactive,inactive,inactive,inactive,,,,inactive,inactive,inactive,inactive,inactive,inactive,,inactive,inactive
CCOC(=O)[C@]1(c2ccccc2)Oc2ccccc2[C@@H]1N,inactive,,,,inactive,,inactive,,inactive,,inactive,inactive,inactive,inactive,,,,inactive,
O=[N+]([O-])c1ccc(F)c([N+](=O)[O-])c1,inactive,,inactive,inactive,,30.9 µM (active),inactive,inactive,,,,inactive,,inactive,27.6 µM (active),inactive,,inactive,
CC(c1ccc(O)cc1)(c1ccc(O)cc1)c1ccc(O)cc1,,,,inactive,,inactive,,19.3 µM (active),,,inactive,inactive,inactive,,,,,,
C/C(=C\c1ccccc1)[N+](=O)[O-],,inactive,inactive,inactive,,,,,,68.6 µM (active),inactive,inactive,,inactive,24.3 µM (active),,,,inactive
C=CC(=O)NCNC(=O)C=C,,48.6 µM (active),inactive,inactive,inactive,inactive,inactive,,inactive,,,inactive,inactive,inactive,inactive,,,,inactive
Cc1c(F)c(F)c(COC(=O)C2C(/C=C(\Cl)C(F)(F)F)C2(C)C)c(F)c1F (configuration not stated),inactive,,inactive,inactive,inactive,inactive,inactive,,inactive,inactive,,inactive,inactive,inactive,inactive,,inactive,inactive,inactive
CC(C)(OO)c1ccccc1,,,inactive,inactive,inactive,inactive,inactive,inactive,inactive,inactive,inactive,inactive,inactive,inactive,inactive,inactive,,inactive,inactive
